This is an account of results in PubChem BioAssay (EPA / NIEHS).

Where “and” joins values, the source holds several entries; their conditions need not be identical. Equal entries are not always repeated. Records with an inconclusive call do not appear. Some compounds were tested as several samples or in several runs, with calls that do not always agree. Calls of active or inactive are those of the source. How the source made its calls: active means hit-call score of the fitted dose curve at least 0.9, where 1 is the maximum; inconclusive means response in the unintended direction; inactive means score below 0.9.

Sequence of Retinoic acid receptor RXR-alpha (Homo sapiens) (P19793 whole entry, looked up, the tested form may be a part): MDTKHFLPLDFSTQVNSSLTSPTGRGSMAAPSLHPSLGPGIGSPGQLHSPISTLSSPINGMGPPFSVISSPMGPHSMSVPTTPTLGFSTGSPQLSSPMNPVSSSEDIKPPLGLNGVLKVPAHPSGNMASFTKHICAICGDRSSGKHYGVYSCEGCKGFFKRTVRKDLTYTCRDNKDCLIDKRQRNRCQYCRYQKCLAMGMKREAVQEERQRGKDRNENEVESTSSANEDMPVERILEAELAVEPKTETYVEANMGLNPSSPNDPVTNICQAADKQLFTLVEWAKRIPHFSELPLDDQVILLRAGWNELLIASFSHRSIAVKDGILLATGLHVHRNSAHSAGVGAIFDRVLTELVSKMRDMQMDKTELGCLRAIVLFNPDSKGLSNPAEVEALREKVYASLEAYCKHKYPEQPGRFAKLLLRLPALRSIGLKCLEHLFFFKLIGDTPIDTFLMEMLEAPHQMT

In the experiment the target is Retinoic acid receptor RXR-alpha (Homo sapiens) (UniProt P19793). In words: OT_NURR1_NURR1RXRa_1440: Odyssey Thera (OT) 24-hour HEK293T Protein Complementation Assay for Nurr1/retinoid X receptor (RXR) (AID 2283386). As to the method:
OT_NURR1_NURR1RXRa_1440 is a cell-based assay that uses HEK293T, a human kidney cell line, with measurements taken at 24 hours after chemical dosing in a 384-well plate.OT_NURR1_NURR1RXRa_1440 is one of one assay component(s) measured or calculated from the OT_NURR1_NURR1RXRa_1440 assay. It is designed to make measurements of protein fragment complementation, a form of binding reporter, as detected with fluorescence intensity signals by Protein-fragment Complementation technology.Data from the assay component OT_NURR1_NURR1RXRa_1440 was analyzed into 1 assay endpoint. This assay endpoint, OT_NURR1_NURR1RXRa_1440, was analyzed in the positive analysis fitting direction relative to DMSO as the negative control and baseline of activity. Using a type of binding reporter, measures of receptor for gain-of-signal activity can be used to understand the binding at the pathway-level as they relate to the gene RXRA. Furthermore, this assay endpoint can be referred to as a primary readout, because the performed assay has only produced 1 assay endpoint. To generalize the intended target to other relatable targets, this assay endpoint is annotated to the nuclear receptor intended target family, where the subfamily is non-steroidal.
Protein-fragment complementation assay, or PCA, is a method for the identification and quantification of protein-protein interactions. In the PCA, the proteins of interest ("bait" and "prey") are each covalently linked to fragments of a third protein (e.g. DHFR, which acts as a "reporter"). Interaction between the bait and the prey proteins brings the fragments of the reporter protein in close proximity to allow them to form a functional reporter protein whose activity can be measured.
As for `Cc1cccc(C)c1`, the compound was classed as inactive.
In the case of `CCCCCC1CCC(=O)O1` (stereo not given), the result was inactive.
On the same count and under the same terms, as for `OCC=Cc1ccccc1`, the entry is “inactive”; as for `CCC(C)C1CCCCC1=O` (stereo not given), “inactive”.
On to `CCCCCCCCCCCCN1CCOCC1`, for which the concentration at half-maximal activity (AC50) (commonly the concentration giving half of the maximal activity seen) is 80.4 µM (active).
Regarding `O=C(O)C1=NN(c2ccc(S(=O)(=O)O)cc2)C(=O)C1`, the call was inactive.
Still for that read-out and setting: as for `CCCCCCCCCCOC(=O)c1ccccc1C(=O)OCCCCCCCC`, the entry is “inactive”.
Regarding `CC(=O)C1=C(C)[C@@H]2C[C@@]3(C1)[C@H](C)CC[C@H]3C2(C)C`, the AC50 was 90 µM (active).
On to `CCCCC(CC)COCCO` (stereo not given), for which the result was inactive.
Same read-out and setting: as for `COc1cc(OC)c2ccc(=O)oc2c1`, the entry is “inactive”; as for `CCC(C)(C)C1CCC(OC)CC1` (stereo not given), “inactive”.
For `CC1=CCC(=C(C)C)CC1`, the concentration at half-maximal activity (AC50) was 77.4 µM (active).
Turning to `CC(=O)CC(=O)N(C)C`, the call was inactive.
Still for that read-out and setting: as for `CC(=O)OC/C=C(C)/C=C/C=C(C)/C=C/C1=C(C)CCCC1(C)C`, the entry is “inactive”.
The same measure, in the same setting: as for `C=CC(C)CCCC(C)(C)O` (stereo not given), the entry is “inactive”.
Same read-out and setting: as for `COC(=O)C(C)Oc1ccc(Oc2ncc(C(F)(F)F)cc2Cl)cc1` (stereo not given), the entry is “inactive”.
As to `CC1=CCC(C(C)(C)O)CC1` (stereo not given), the outcome was inactive.
The same measure, in the same setting: as for `CC(C)(C)c1cccc(O)c1`, the entry is “inactive”.
Same read-out and setting: as for `CCCCCCCCOC(C)=O`, the entry is “inactive”; as for `CC(=O)C1C(=O)C=C(C)OC1=O` (stereo not given), “inactive”.
Still for that read-out and setting: as for `FC(F)(F)c1ccc(Cl)c(Cl)c1`, the entry is “inactive”; as for `CC(=O)Nc1cc(S(=O)(=O)O)cc2cc(S(=O)(=O)O)c(N=Nc3ccccc3)c(O)c12`, “inactive”; as for `CCC(=O)OC(C)(C)C1CC=C(C)CC1` (stereo not given), “inactive”.
As to `CC(=O)c1ccc(O)cc1`, the compound was called inactive.
Still for that read-out and setting: as for `C=CCCCCCCCCC(=O)OCC`, the entry is “inactive”.
Consider `CCC(C)COC(=O)CC(C)C` (stereo not given), for which the call was inactive.
On the same count and under the same terms, as for `CC(C)N(c1ccccc1)C(C)C`, the entry is “inactive”; as for `CCOCC(C)O` (stereo not given), “inactive”.
For `C#C[C@]1(O)CC[C@H]2[C@@H]3CCc4cc(O)ccc4[C@H]3CC[C@@]21C`, the compound was called inactive and the concentration at half-maximal activity (AC50) is 18.2 µM (active).
`CCCCCCOc1ccc(O)cc1`: the result was inactive.
With `CC12CCC(C1)C(C)(C)C2O` (stereo not given), the outcome was inactive.
Regarding `CCCCCCC(C)O` (stereo not given), the compound was called inactive.
Still for that read-out and setting: as for `C1CCCNCC1`, the entry is “inactive”.
In the case of `CC/C(=C(\c1ccccc1)c1ccc(OCCN(C)C)cc1)c1ccccc1`, the AC50 was 10.4 µM (active) and 11.5 µM (active).
As for `O=C(O)CS`, the result was inactive.
Same read-out and setting: as for `CCCCN(CCCC)CCCCCCN(CCCC)CCCC`, the entry is “inactive”.
On the same count and under the same terms, as for `O=C(O)c1ccccc1O`, the entry is “inactive”.
Still for that read-out and setting: as for `CC1COC(=O)O1` (stereo not given), the entry is “inactive”.
Turning to `CC(C)(CO)CO`, the result was inactive.
